PubChem BioAssay AID1645860 (Buhrlage Lab, Dana-Farber Cancer Institute and Novartis …, 2021)
Screen size: about 47,000 compounds; about 2,500 (5.3%) were called active. No stated cut-off is given here; in the data, active means inhibition above about 30%; inactive means the rest. The full list was thinned out, with actives kept by preference.

Each molecule was assayed against Ubiquitin carboxyl-terminal hydrolase 30 (Homo sapiens) (UniProt Q70CQ3) (assay: blocks human USP30 ubiquitin-rhodamine cleavage (AID 1645860)). Conditions: purified USP30, Ub-rhodamine cleavage fluorescence; at 25 µM; hits give high values.
Sequence of Ubiquitin carboxyl-terminal hydrolase 30 (Homo sapiens) (Q70CQ3 whole entry, looked up): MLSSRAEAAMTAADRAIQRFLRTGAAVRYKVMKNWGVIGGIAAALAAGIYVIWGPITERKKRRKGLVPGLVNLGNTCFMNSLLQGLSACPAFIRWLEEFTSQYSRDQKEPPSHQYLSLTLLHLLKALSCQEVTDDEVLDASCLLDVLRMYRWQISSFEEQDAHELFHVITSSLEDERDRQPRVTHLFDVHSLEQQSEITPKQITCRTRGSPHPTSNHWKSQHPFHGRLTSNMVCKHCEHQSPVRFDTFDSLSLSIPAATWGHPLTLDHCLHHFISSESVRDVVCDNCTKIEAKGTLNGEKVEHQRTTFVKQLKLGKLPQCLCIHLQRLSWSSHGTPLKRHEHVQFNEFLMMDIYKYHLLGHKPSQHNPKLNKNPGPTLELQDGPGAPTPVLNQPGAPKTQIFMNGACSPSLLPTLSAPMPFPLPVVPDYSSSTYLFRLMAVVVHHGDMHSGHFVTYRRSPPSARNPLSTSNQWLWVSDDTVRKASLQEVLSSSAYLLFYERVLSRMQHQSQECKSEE
`Cc1ccc(CCNCc2c(C(=O)O)n(C)c3ccccc23)cc1` was tested, and the inhibition was -4.51% (inactive). For `O=S(=O)(Nc1ccccc1Cc1ccccc1)c1ccccc1F`, the inhibition was 16.2% (inactive). For `CC(NC(=O)c1nc2n(n1)-c1ccccc1S(=O)(=O)N2)c1cc2ccccc2o1` (stereo unspecified), the inhibition was 0.0682% (inactive). `COc1ccc(Cc2noc(C3(c4ccc(Cl)cc4)CCOCC3)n2)cc1` was tested, and the inhibition was -0.175% (inactive). For `CN1C(=O)c2ccccc2C(C(=O)N2CCc3ccccc3C2)C1c1cccs1` (stereo unspecified), the inhibition was 25% (inactive). In the case of `Cc1nn(-c2ccccc2)c2c1c(C)c(CCC(=O)N1CCN(c3ccc(F)cc3)CC1)c(=O)n2C`, the inhibition is reported as -7.59% (inactive). `CNC(=O)N1CCC(n2c(C)nc(C(=O)Nc3cccc(OC)c3)c2C)CC1` was tested, and the inhibition was 2.54% (inactive). In the case of `Clc1ccc(C[n+]2cc(-c3ccc(Cl)cc3)n3c2CCC3)cc1`, the inhibition is reported as 34.1% (active). For `COc1ccc(NC(=O)C(C)c2c(C)n[nH]c2C)cc1` (stereo unspecified), the inhibition was 23.5% (inactive). With `COc1ccccc1NC(=O)NCc1cnn2ccccc12` the inhibition was 14.1% (inactive). `COc1ccc(-c2ocnc2C(=O)NCc2ccc(OC)c(OC)c2)cc1` was tested, and the inhibition was -6.37% (inactive). In the case of `Cc1ccc(F)c2c(=O)c3c([nH]c12)CCN(CC(=O)Nc1cccc(C#N)c1)C3`, the inhibition is reported as -178% (inactive). With `O=C(Oc1cccc([N+](=O)[O-])c1)C(c1ccccc1)c1ccccc1` the inhibition was 25% (inactive). `O=C(Nc1cnc(N2CCCC2)nc1)c1ccco1` was tested, and the inhibition was -2.69% (inactive). `C[C@]12C(=O)N(c3cccc(C(=O)NCCN4CCOCC4)c3)C(=O)N1CCc1c2[nH]c2ccccc12` was tested, and the inhibition was 12.9% (inactive). With `O=C(OCC(=O)N1CCc2ccccc21)c1cccc([N+](=O)[O-])c1` the inhibition was -2.1% (inactive). In the case of `Cc1ccc(-c2cc(C(F)F)n3ncc(C(=O)NCC(C)C)c3n2)cc1`, the inhibition is reported as 38.7% (active). For `COc1ccc(CN[C@H]2[C@H](O)[C@H](O)C[C@@H]2c2ccccc2)cn1`, the inhibition was -17.6% (inactive). For `CC(O)CNc1ncnc2c1oc1nc(C(C)C)c3c(c12)CCC3` (stereo unspecified), the inhibition was 38.1% (active). In the case of `Cc1ccc(C)c(N2C(=O)CN(S(C)(=O)=O)CC2(C)C(=O)NCc2ccccc2)c1` (stereo unspecified), the inhibition is reported as -0.764% (inactive). With `CSc1ncnc2c1sc1nc(-c3ccccc3)c3c(c12)CC(C)(C)OC3` the inhibition was 9.17% (inactive). For `Nc1ccc(C(=O)OCC(=O)NC2CCCc3ccccc32)cc1[N+](=O)[O-]` (stereo unspecified), the inhibition was 31.6% (active). `O=C(N[C@@H]1C[C@@H](Oc2cccc(F)c2)[C@H](O)[C@H]1N1CCCC1)C1CCOCC1` was tested, and the inhibition was -0.94% (inactive). With `Cc1cccc(NC(=O)c2ccc(N3CCC(C)CC3)c([N+](=O)[O-])c2)c1C` the inhibition was -29.1% (inactive). In the case of `COc1ccc2ccccc2c1S(=O)N1CCN(c2ccccc2F)CC1` (stereo unspecified), the inhibition is reported as 1.36% (inactive). `CSc1cccc(NC(=O)CCn2c(=O)c3cccn3c3ccccc32)c1` was tested, and the inhibition was 32.6% (active). For `O=C(Cn1c(-c2nc(-c3ccc(F)cc3)no2)cccc1=O)N1CCCC1`, the inhibition was 11.4% (inactive). With `CNc1cc(C)nc(C2CN(C(=O)c3ccnn3C(C)C)CCO2)c1` (stereo unspecified) the inhibition was 15.8% (inactive). With `CC(C)N1CCN(C(=O)c2n[nH]c3c2CCCC3)CC1` the inhibition was -5.42% (inactive). For `COc1cccc(NC(=O)C(C#N)C(=O)C2CC2c2cccc(C)c2)c1` (stereo unspecified), the inhibition was 31.3% (active). For `CN1CC(=O)N(C2CCCNC2)Cc2c(NC3CCc4ccccc43)ncnc21` (stereo unspecified), the inhibition was 69.8% (active). In the case of `Cn1ccc(-c2cc(C(=O)NC3CC3)c3ccccn23)n1`, the inhibition is reported as -423% (inactive). For `COCCn1cnc2c(-c3ccccc3)cn(CC(=O)NCc3ccccc3)c2c1=O`, the inhibition was -28.3% (inactive). With `Cc1cc(C)c(S(=O)(=O)Nc2ccc(Cn3cncn3)cc2)cc1C` the inhibition was -29.3% (inactive). `Cc1cc(=O)c2c(O)cccc2o1` was tested, and the inhibition was -221% (inactive). `Cc1cc(F)ccc1NC(=O)Cc1n[nH]c(Cc2ccccc2)n1` was tested, and the inhibition was -13.4% (inactive). In the case of `Cc1ccc(-c2nc(C(=O)N3CCN(c4ccccn4)CC3)cs2)n1C`, the inhibition is reported as -26.2% (inactive). With `O=C(c1cc2occc2c(Nc2ccc(F)cc2)n1)N1CCN(C(=O)c2ccco2)CC1` the inhibition was 32.6% (active). With `Cc1ccc(S(=O)(=O)Nc2ccc(-c3c[n+]4ccccc4n3C)cc2)cc1` the inhibition was 21.2% (inactive). With `COc1ccc(C(=O)NCC(=O)Nc2nc3ccccc3[nH]2)c(C)c1` the inhibition was 9.21% (inactive). In the case of `Cc1nc(-c2ccc(C(=O)NCc3ccc4c(c3)OCO4)cc2)cs1`, the inhibition is reported as 46.2% (active). For `Cc1c(Cl)cccc1NC(=O)C[n+]1cc(-c2ccc(Cl)cc2)n2c1CCC2`, the inhibition was 27.5% (inactive). In the case of `O=C(Cc1ccc(F)cc1)Nc1ccccc1Cc1ccccc1`, the inhibition is reported as 27.2% (inactive). With `COc1cc(Cl)c(NC(=O)c2cc(-c3ccccn3)n[nH]2)c(OC)c1` the inhibition was 31.5% (active). `Cc1cc2oc(=O)cc(CN3CCN(Cc4ccccc4)CC3)c2cc1C` was tested, and the inhibition was 3.27% (inactive). In the case of `O=C(NCC(=O)N1CCCc2ccccc21)c1cccc2[nH]ccc12`, the inhibition is reported as 5.02% (inactive). `COc1cccc(C(=O)NCc2ccc(-c3nc4cnccc4o3)cc2)c1` was tested, and the inhibition was 30.7% (active). `Cn1c(=O)c2c(ncn2CC(=O)OCc2cccc([N+](=O)[O-])c2)n(C)c1=O` was tested, and the inhibition was 13.8% (inactive). With `CCCOc1ccc(C2Nc3ccccc3S(=O)(=O)N2Cc2ccccc2)cc1OCC` (stereo unspecified) the inhibition was 11% (inactive). In the case of `CCOc1ccc2nc(NC(=O)CN3CCC(C(N)=O)CC3)sc2c1`, the inhibition is reported as -1.04% (inactive). With `COc1ccc(CN=C2NS(=O)(=O)C(c3ccc(F)cc3)=C2C)cc1OC` the inhibition was 37% (active). With `Cc1ccc(NC(=O)Cn2c(N3CCCC3)nc(C)cc2=O)cc1` the inhibition was 18.2% (inactive). For `O=C(c1ccc(N2CCCC2)nn1)N1CCN(c2ccccn2)CC1`, the inhibition was 3.65% (inactive). In the case of `CC(C)[C@H](NC(=O)N1CCn2c1nc1ccccc12)C(=O)NCCc1ccccc1`, the inhibition is reported as -9.82% (inactive). For `O=C(NCc1ccc2c(c1)OCO2)c1nc(-c2cccnc2)no1`, the inhibition was 2.73% (inactive). `COc1cccc(Nc2nc(N3CCCCC3)nc3c2cnn3C)c1` was tested, and the inhibition was -24.2% (inactive).
